PubChem BioAssay AID504908 (NMMLSC, 2011)
Where “and” joins values, the source holds several entries; their conditions need not be identical. Equal values may be shown once. In all, about 1,300 compounds went through this assay and about 25 (2%) were called active.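 Rule for the calls: active = inhibition above a set limit, roughly 3 SD of non-fluorescent compound noise (cut at about 38% in these data); inactive = inhibition at or below that limit.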 A selection follows.

What follows are molecules tested against AP-2 complex subunit beta (Homo sapiens) (UniProt P63010) (assay: beta-arrestin/AP2 interaction blockers, retest – biochemical, cherry pick 1, flow cytometry beads, confirmation (AID 504908;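 note: loss of bead fluorescence from 50 nM FITC arrestin peptide bound to appendage; 0% = negative control wells and 100% = excess unlabelled arrestin peptide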)). Conditions: GST-AP2 beads, FITC arrestin peptide binding, at 10 µM, stronger effect = higher value, GST-fused beta2-adaptin appendage, R879A mutant.
Sequence of AP-2 complex subunit beta (Homo sapiens) (P63010 whole entry, looked up, the tested form may be a part, one chain of several): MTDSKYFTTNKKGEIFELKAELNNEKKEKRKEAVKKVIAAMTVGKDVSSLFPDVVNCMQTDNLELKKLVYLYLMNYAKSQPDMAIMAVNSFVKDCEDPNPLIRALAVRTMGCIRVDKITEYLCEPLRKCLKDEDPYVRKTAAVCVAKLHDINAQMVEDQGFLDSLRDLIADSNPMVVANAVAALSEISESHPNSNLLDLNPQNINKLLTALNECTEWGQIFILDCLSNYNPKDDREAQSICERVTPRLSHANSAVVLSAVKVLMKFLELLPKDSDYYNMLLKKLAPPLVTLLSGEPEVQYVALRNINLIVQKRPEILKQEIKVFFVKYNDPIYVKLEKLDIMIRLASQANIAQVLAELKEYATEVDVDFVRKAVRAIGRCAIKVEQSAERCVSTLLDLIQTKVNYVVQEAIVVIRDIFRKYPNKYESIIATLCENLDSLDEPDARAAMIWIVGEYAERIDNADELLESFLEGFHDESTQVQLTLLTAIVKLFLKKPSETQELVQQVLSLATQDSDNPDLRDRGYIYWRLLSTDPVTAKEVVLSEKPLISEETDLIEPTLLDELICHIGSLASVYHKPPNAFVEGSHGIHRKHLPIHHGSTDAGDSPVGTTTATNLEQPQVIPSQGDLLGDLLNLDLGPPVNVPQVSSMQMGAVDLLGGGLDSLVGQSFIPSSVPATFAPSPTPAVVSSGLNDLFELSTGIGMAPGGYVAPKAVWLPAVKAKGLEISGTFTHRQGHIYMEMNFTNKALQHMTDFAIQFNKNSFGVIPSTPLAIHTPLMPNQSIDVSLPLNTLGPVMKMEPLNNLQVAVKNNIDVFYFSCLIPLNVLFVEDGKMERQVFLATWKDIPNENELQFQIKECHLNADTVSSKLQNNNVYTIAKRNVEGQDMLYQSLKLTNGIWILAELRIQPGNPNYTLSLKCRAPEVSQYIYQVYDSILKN

inhibition, inactive:
CN(C(=O)COC(=O)c1cc(=O)[nH]c2ccccc12)C1CCCCC1 -1.7%, Cc1ccc(CN2C(=O)CCC2C(=O)NCCCN2CCCCC2C)cc1 (centres undefined) 10.8%, CC(NC(=O)c1cc2cc(Cl)ccc2oc1=N)c1ccccc1 (centres undefined) -6.34%, COC(=O)c1cc(NC(=O)c2nn(C)c(=O)c3ccccc23)cc(C(=O)OC)c1 -5.22%, COc1ccc(CCNc2ncnc3c2nnn3Cc2ccccc2)cc1 -10.5%, CCn1c(=O)n(CC)c2cc(N3CCCC3)c(NC(=O)c3ccccc3Br)cc21 -0.2%, CC(NCCc1ccc(S(N)(=O)=O)cc1)C(=O)NCc1ccccc1 (centres undefined) 5.93%, O=C(C1CCCO1)N1CCN(S(=O)(=O)c2ccc(Br)cc2)CC1 (centres undefined) -1.61%, Cc1ccc(CNC(=O)C2CC(=O)N(C3CCCCCCC3)C2)cc1 (centres undefined) -8.23%, Cc1ccc(S(=O)(=O)N2CCCCC2)cc1NC(=O)c1cccnc1 -9.09%, NC(=O)C1CCN(C(=O)CC2C(=O)NCCN2Cc2cccc(Oc3ccccc3)c2)CC1 (centres undefined) 0.55%, CCCc1ccc(-c2csc(NC(=O)Cc3cccs3)n2)cc1 8.55%, Cc1cccc(Nc2ccccc2C(=O)NCc2ccco2)c1C 6.33%, Cc1ccc(S(=O)(=O)N2CCN(C(=O)c3ccccc3-c3nc4ccccc4s3)CC2)c(C)c1 15.9%, COc1cc2c(cc1NC(=O)COC(=O)/C=C/c1ccccc1)oc1ccccc12 -9.67%, Cc1ccc(Nc2ccc(C(N)=O)cc2[N+](=O)[O-])cc1 -3.07%, CC(C)C[C@H](NC(=O)N1CCn2c1nc1ccccc12)C(=O)NC1CC1 9.68%, Cc1ccc(C)c(NC(=S)NNC(=S)Nc2ccc(C(C)C)cc2)c1 -5%, Cc1cccc(C)c1NC(=O)C(Cl)C(=O)c1ccccc1 (centres undefined) 8.36%, CC(C)c1nnc(NC(=O)CCC(=O)N2CCN(c3cccc(Cl)c3)CC2)s1 1.25%, Cc1cccc(NC(=S)NC(=O)c2ccc(Br)o2)c1 -4.95%, CC(=O)NCCNC(=O)c1cc(-c2cccc3ccccc23)nc2ccccc12 -1.13%, CCOC(=O)N1CCN(C(=O)CNC(=O)Cc2ccc(Cl)cc2)CC1 -12.2%, Brc1ccccc1C1Nc2cccc3cccc(c23)N1 14.3%, O=C(NCc1ccco1)c1ccc(CS(=O)(=O)Cc2ccc(F)cc2)o1 3.68%, CCOc1ccc(C(=O)NC2CCN(CC(=O)NCc3cccs3)CC2)cc1 -3.4%, Cc1ccc(S(=O)(=O)/N=C(/Nc2ccccn2)c2ccc(Cl)cc2)cc1 13.7%, CC(Oc1ccccc1)C(=O)NN1Cc2ccccc2C1=N (centres undefined) -3.2%, Cn1c(=O)c([N+](=O)[O-])c(Oc2ccccc2)c2ccccc21 2.7%, CCC(C(=O)OC)n1cnc2c(oc3ccccc32)c1=O (centres undefined) -3.46%, CN(C)c1ccc(NC(=O)c2ccncc2)c2ccccc12 -3.42%, COc1ccc(/C=C2\SC(=S)N(CCC(=O)Nc3ccccn3)C2=O)cc1OC 17.1%, CCC(=O)Nc1nc2ccccc2n1Cc1ccccc1C -4.23%, O=C(NCC1(N2CCCCC2)CCCCC1)c1cccc(S(=O)(=O)Nc2ccccc2Cl)c1 -1.26%, COC(=O)C1CC2=C(CC(C)(C)CC2=O)N(c2ccccc2)C1=O (centres undefined) -13.1%, CN1C(=O)/C(=C/c2ccco2)SC1=Nc1cccc(C(=O)O)c1 9.02%, Cc1cc(C(=O)Nc2ccc(C)c(S(=O)(=O)N3CCOCC3)c2)c2ccccc2n1 7.91%, COc1cccc(-n2c(SCC(=O)c3c[nH]c4ccccc34)nc3ccccc3c2=O)c1 11.3%, Cc1cc(C)cc(Oc2nc3c(C)cccn3c(=O)c2/C=C(\C#N)C(=O)NC2CCS(=O)(=O)C2)c1 (centres undefined) 7.24%, Cc1ccc(C2(C)NC(=O)N(CC(=O)Nc3ccccc3C(=O)N3CCCCC3)C2=O)cc1 (centres undefined) 0.91%, Cc1cc(C(=O)OCC(=O)c2c(N)n(C)c(=O)n(C)c2=O)c(C)o1 -0.6% and 1.98%, NS(=O)(=O)c1ccc2nc(NC(=O)C3=COCCO3)sc2c1 3.87%, C/C(=N\Nc1ccc([N+](=O)[O-])cc1)c1ccc(-n2nncc2C(C)(C)C)cc1 -0.82%, COc1cc2c(cc1OC)CN(C(=O)c1cc(=O)c3ccccc3o1)CC2 -9.22%, Cc1ccc(OCCCCc2c(C)n[nH]c2C)cc1 4.8%, COCCNC(=O)Nc1ccc2nc(-c3ccco3)c(-c3ccco3)nc2c1 34%, Cc1ccc(OCCCC(=O)Nc2ccc3c(c2)OCCO3)cc1 -5.58%, Cc1ccc(Cl)cc1-c1ccc(/C=N/n2cnnc2)o1 -9.15%, CC(C)(C)c1ccc(C(=O)NCCn2c(N)c(C#N)c3nc4ccccc4nc32)cc1 6.81%, Cn1c(=O)c2c(nc(N/N=C/c3cccs3)n2Cc2ccc(Br)cc2)n(C)c1=O 1.14%, CC(CN1CCCCC1)OC(=O)c1ccccc1Cl (centres undefined) 7.67%, CCOc1ccc(-c2nnc(-c3ccco3)o2)cc1 11.9%, O=c1[nH]c2ccccc2n2c(-c3ccccc3)nnc12 20.4%, O=C(c1ccc(S(=O)(=O)NCc2ccco2)cc1)N1CCN(c2ccccc2)CC1 1.61%
